# FEN1 inh-1: blocks human flap endonuclease 1. Recombinant FEN1 flap cleavage, fluorescence, 15 min. Potency, µM (series often up to 114 µM), inactives show top-dose activity change, negative = inhibition, actives largely listed as inhibitors. hit rate 0.35% among 390,000. AID 588795; further: on the % scale 0 is the no-effect control and ±100 the full control effect; nearly all actives have a fitted effect of over 65% in size
#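 FEN1 at 10 nM, compound pretreatment for 15 min (room temperature), 50 nM final substrate to initiate; endpoint reads at 0 and 15 min; DMSO-only plates used as vehicle background.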
# Pol eta inh-1: inhibitors of human DNA polymerase eta. Q9Y253. recombinant Pol eta, fluorescent DNA replication assay. Potency, µM (highest dose often 114 µM), for inactives: at the top dose activity change, negative = inhibition, actives largely listed as inhibitors. hit rate 1.2% among 390,000. AID 588591; further: on the % scale 0 is the no-effect control and ±100 the full control effect
#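 Pol eta at 10 nM preincubated with compounds 15 min at room temperature; reaction started with fluorescent substrate (50 nM final) and read kinetically at 0 and 10 min.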
# Pol iota inh: DNA polymerase iota (human) inhibition | hit rate 1% among 390,000 | AID 588590 | Q9UNA4 | Pol iota fluorescent replication assay, 10 min | Potency, µM (series often up to 115 µM), for the others: top-dose activity, negative = inhibition, most hits filed as inhibitors
# Target sequence (Q9UNA4 whole entry, looked up): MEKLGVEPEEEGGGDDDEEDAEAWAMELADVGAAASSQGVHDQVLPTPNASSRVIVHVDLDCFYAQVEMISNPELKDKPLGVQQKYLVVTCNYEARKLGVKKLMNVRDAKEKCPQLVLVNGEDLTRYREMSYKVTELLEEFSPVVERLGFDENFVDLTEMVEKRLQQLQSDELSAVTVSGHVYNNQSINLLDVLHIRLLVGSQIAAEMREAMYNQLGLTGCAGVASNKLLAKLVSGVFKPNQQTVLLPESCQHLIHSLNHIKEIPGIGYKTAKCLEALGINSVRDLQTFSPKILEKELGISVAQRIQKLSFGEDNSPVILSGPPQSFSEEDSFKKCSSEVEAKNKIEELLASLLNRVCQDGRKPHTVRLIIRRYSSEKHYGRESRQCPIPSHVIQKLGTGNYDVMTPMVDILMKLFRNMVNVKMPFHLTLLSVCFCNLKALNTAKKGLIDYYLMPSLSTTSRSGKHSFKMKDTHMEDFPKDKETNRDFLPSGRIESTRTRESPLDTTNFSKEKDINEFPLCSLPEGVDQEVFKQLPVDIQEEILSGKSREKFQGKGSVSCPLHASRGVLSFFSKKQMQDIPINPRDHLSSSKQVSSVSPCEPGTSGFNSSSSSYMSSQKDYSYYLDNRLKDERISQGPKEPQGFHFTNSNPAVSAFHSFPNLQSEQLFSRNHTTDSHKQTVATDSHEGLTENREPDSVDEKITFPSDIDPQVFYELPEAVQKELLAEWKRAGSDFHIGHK
#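 Pol iota at 10 nM preincubated 15 min with compounds at room temperature; reaction started with fluorescent substrate, 50 nM final. Fluorescence read kinetically at 0 and 10 min; buffer-only wells as negative control.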
# Pol beta inh: inhibitors of human DNA polymerase beta; Potency, µM (top dose mostly 114 µM), for inactives: at the highest dose activity change, negative = inhibition, usual class: inhibitors; P06746; hit rate 1.3% among 340,000; Pol beta primer extension/strand displacement, fluorescence kinetic; further: on the % scale 0 is the no-effect control and ±100 the full control effect
#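 Kinetic readout of DNA synthesis with strand displacement by Pol beta. Compound and 10 nM enzyme sit 15 min at room temperature; 50 nM substrate starts the reaction, read immediately and at 10 min.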
# Pol kappa inh-1: blocks human DNA polymerase kappa activity. purified Pol kappa, fluorescent DNA synthesis assay, 10 min. AID 588579. hit rate 0.53% among 400,000. Q9UBT6. Potency, µM (top dose mostly 107 µM), inactives show top-dose activity, negative = inhibition, usual class: inhibitors; further: on the % scale 0 is the no-effect control and ±100 the full control effect
#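 10 nM Pol kappa preincubated 15 min at room temperature with compounds, then reaction started with substrate at 50 nM final. Fluorescence read kinetically at 0 and 10 min; buffer-only wells served as negative control.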
# WRN helicase inh-1: blocks human WRN helicase. Q14191. WRN helicase unwinding, fluorescent forked duplex, kinetic. Potency, µM (top dose mostly 114 µM), for inactives: top-dose activity change, negative = inhibition, actives largely listed as inhibitors. hit rate 0.46% among 360,000. AID 651768; further: on the % scale 0 is the no-effect control and ±100 the full control effect; nearly all actives have a fitted effect of over 55% in size
#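 Kinetic fluorescence helicase assay: unwinding of a quenched forked DNA duplex (100 nM final) with 2 mM ATP final raises red fluorescence (525/598 nm). Compounds sat 15 min at room temperature with 20 nM WRN beforehand.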
# Pol kappa inh-2: confirmation of human DNA polymerase kappa inhibitors; hit rate 76% among 920; shares compounds with Pol eta inh-1; purified Pol-kappa, fluorescent strand-displacement substrate; Potency, µM, hits mostly inhibitors
# Pol eta inh-2: Pol eta (human) inhibition, cherry-pick confirmation. Pol eta primer extension, TAMRA/BHQ fluorescence, 10 min. shares compounds with Pol eta inh-1. hit rate 64% among 2,600. Potency, µM, actives largely listed as inhibitors
# FEN1 inh-2: confirmation of human FEN1 inhibitors | Potency, µM, most hits filed as inhibitors | shares compounds with FEN1 inh-1 | hit rate 79% among 880 | FEN1 flap cleavage, TAMRA/BHQ2 fluorogenic DNA substrate; further: nearly all actives have a fitted effect of over 60% in size
# WRN helicase inh-2: WRN helicase inhibition, cherry-pick retest. hit rate 63% among 610. Potency, µM (highest dose often 57.1 µM), without a hit: at the highest dose activity, negative = inhibition, hits mostly inhibitors. shares compounds with WRN helicase inh-1. WRN helicase DNA unwinding, fluorescence kinetic; further: nearly all actives have a fitted effect of over 65% in size
# TO DNA binding: counter-screen for WRN helicase inhibitors: DNA binding; shares compounds with WRN helicase inh-1; thiazole orange DNA binding displacement, fluorescence; Potency, µM (highest dose often 57.1 µM), for inactives: at the highest dose activity change, negative = inhibition, hits mostly inhibitors; hit rate 10% among 610;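 further: drop in dye fluorescence marks compound binding to DNA; on the % scale 0 is the no-effect control and ±100 the full control effect; nearly all actives have a fitted effect of over 60% in size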
# BLM helicase inh: blocks human BLM helicase in WRN counterscreen; shares compounds with WRN helicase inh-1; Recombinant BLM helicase DNA unwinding, red fluorescence; Potency, µM (titrated, usually from 57.1 µM), for the others: top-dose activity change, negative = inhibition, hits mostly inhibitors; hit rate 60% among 610; further: nearly all actives have a fitted effect of over 60% in size
# * hit, by the source's call; ? = inconclusive; . = no result given; [ ] = dose if it differs, or a comment. Most compounds without a hit are left out; they make up all but 2.4% or so of the library. The call rests on the fitted dose curve; in most records, active means well fitted curve in the direction sought with a large enough effect; inconclusive means small, poorly fitted or top-dose-only effect, or another doubt; inactive means no such curve, though single readings can be large; an effect the other way counts as inactive or inconclusive. Potency means the concentration at half of the fitted maximal effect.
SMILES,FEN1 inh-1,Pol eta inh-1,Pol iota inh,Pol beta inh,Pol kappa inh-1,WRN helicase inh-1,FEN1 inh-2,others
COc1cc(/C=C2/SC(=S)N(Cc3ccccc3)C2=O)ccc1OS(C)(=O)=O,7%,1%,-6%,8%,-5%,0%,.,
O=C(NN1C(=O)/C(=C/c2ccc(O)cc2)SC1=S)c1cccc(O)c1,-3%,3%,?,-15%,-26%,-8%[11.6 µM],?,
CCC(=O)c1ccc(CCCCCC(=O)O)s1,3%,8.9µM*,?,35µM*,?,?,.,Pol eta inh-2=38*;WRN helicase inh-2=22µM*;TO DNA binding=3%;BLM helicase inh=22µM*
Cc1ccc(NC(=O)CN2C(=O)C3CCCCN3C(=O)c3ccccc32)cc1 (centres undefined),1%,3%,2%,22%,5%,-8%,.,
Cc1ccc(C(=O)Nc2ccccc2C(=O)NCc2ccco2)cc1S(=O)(=O)N1CCCCC1,-14%,-12%,-1%,-29%,-11%,-8%,.,
O=c1c(Cl)c(N2CCN(S(=O)(=O)c3ccc(F)cc3)CC2)cnn1-c1cccc(Cl)c1,5%,-7%,-9%,?,-3%,1%,.,
CN1CCc2nc(SCC(=O)Nc3ccc(OC(F)(F)F)cc3)c(C#N)c(-c3cccs3)c2C1,-1%,-7%,16%,-8%,-18%,?,.,WRN helicase inh-2=19µM*;TO DNA binding=3.4µM*;BLM helicase inh=24µM*
CCOc1ccc(N=Cc2c(C)[nH]n(-c3nc4ccccc4[nH]3)c2=O)cc1,?,16µM*,5%,22µM*,?,?,?,
O=C1/C(=C/C=C/c2ccco2)SC(=S)N1c1ccc(O)cc1,14µM*,3.5µM*,?,3.2µM*,7.9µM*,32µM*,.,Pol eta inh-2=60*;WRN helicase inh-2=12µM*;TO DNA binding=?;BLM helicase inh=8.6µM*
O=c1[nH]c2ccc(S(=O)(=O)N3CCN(S(=O)(=O)c4c(F)cccc4F)CC3)cc2[nH]c1=O,.,.,.,.,.,.,?,Pol kappa inh-2=53*
CCN1CCN(C(=O)c2[nH]c3ccc(OC)cc3c2C)CC1,-1%,-7%,?,36%,-19%,2%,.,
CCC(=O)OC1(C)C(=O)C=C2C=C(C3CC3)OC=C2C1=O (centres undefined),?,?,?,.,?,-25%[11.6 µM],85*,
COc1ccc(S(=O)(=O)N2CCC(C(=O)NCCC(=O)Nc3nccs3)CC2)cc1,1%,-13%,14%,4%,6%,0%,.,
O=C(O)/C=C/C(=O)c1ccc2c(c1)CCc1ccccc1-2,?,35µM*,1.6µM*,.,-15%,1.5µM*,.,Pol eta inh-2=?;WRN helicase inh-2=?;TO DNA binding=-10%;BLM helicase inh=19µM*
O=C1NC(=S)S/C1=C\c1cc(Cl)cc(Cl)c1O,?,35µM*,32µM*,.,?,35µM*,85*,Pol kappa inh-2=24*
Cc1c(C(=O)O)c(O)cc2c1C(=O)c1c(O)c([C@@H]3O[C@H](CO)[C@@H](O)[C@H](O)[C@H]3O)c(O)c(O)c1C2=O,?,?,?,.,50µM*,32µM*,85*,Pol kappa inh-2=42*;Pol eta inh-2=?
Cc1cc(N/N=C/c2ccc(O)cc2)c2cccc(C)c2n1,?,?,-24%,25µM*,-24%,45µM*,38*,
O=C1CN(C(=O)COC(=O)c2ccco2)c2ccccc2N1,7%,-13%,-6%,.,-7%,-6%,.,
COc1cc(/C=C(\C#N)c2nc3ccc(C)cc3[nH]2)cc([N+](=O)[O-])c1O,50µM*,22µM*,?,45µM*,-42%,?,?,Pol kappa inh-2=24*;Pol eta inh-2=76*;WRN helicase inh-2=22µM*;TO DNA binding=11µM*;BLM helicase inh=12µM*
COc1ccc(-c2cn3cccnc3n2)cc1NC(=O)Nc1cc(C)ccc1C,-16%,79µM*,?,-15%,-13%,.,.,Pol kappa inh-2=15*;Pol eta inh-2=?;WRN helicase inh-2=15µM*;TO DNA binding=-8%;BLM helicase inh=6.8µM*
O=C(Nc1nncs1)c1cc(-c2ccco2)nc2ccccc12,-17%,14µM*,?,.,?,32µM*,.,Pol kappa inh-2=?;Pol eta inh-2=76*;WRN helicase inh-2=?;TO DNA binding=-9%;BLM helicase inh=?
c1ccc(C2=NN(c3ccccc3)C(c3ccco3)C2)cc1 (centres undefined),-18%,-5%,29%,2%,-1%,1%,.,
CCCCN(CC)CCNC(=O)c1cc2c(-c3ccc(Cl)cc3)nn(C)c2s1,45µM*,-8%,?,3.2µM*,-13%,88%,38*,
O=C1[C@H](Cc2ccccc2)NCC=CC[C@@H](c2ccc(Cl)cc2)N1Cc1ccc(Cl)cc1,-31%,-23%,23%,.,-15%,-10%,.,
COC(=O)C(=O)/C=C(\O)c1c(C)cc(C)cc1C,?,-20%,34%,-1%,0%,-9%[57.1 µM],38*,
SMILES,FEN1 inh-1,Pol eta inh-1,Pol iota inh,Pol beta inh,Pol kappa inh-1,WRN helicase inh-1,FEN1 inh-2,others
CCOC(=O)C(Cc1ccccc1)NC(=O)CCc1c(C)nc2nc(C)nn2c1C (centres undefined),-13%,-15%,-23%,33%,4%,9%,.,
COc1cc(NS(=O)(=O)c2ccc(NC(=S)NC(=O)c3sc4cc(F)ccc4c3Cl)cc2)nc(OC)n1,?,45µM*,?,32%,1%,?,?,Pol eta inh-2=43*;WRN helicase inh-2=22µM*;TO DNA binding=-21%;BLM helicase inh=24µM*
C(=N\Nc1nc2ccccc2s1)/c1cccs1,-2%,-9%,-20%,7%,0%,-25%,.,
COc1cc(-c2nnc(COC(=O)c3ccc([N+](=O)[O-])o3)o2)cc(OC)c1OC,.,79µM*,.,.,.,11%,8.5*,
COC(=O)c1nn(-c2ccc3c(c2)OCO3)cc1O,-1%,-12%,-2%,32%,-9%,0%,.,
Cc1ccc(C2C=C(c3ccccc3)Nc3nc(NS(=O)(=O)c4ccccc4)nn32)cc1 (centres undefined),-2%,?,-2%,18%,2%,.,.,
N=C1S/C(=C\c2ccc(-c3cccc(Cl)c3)o2)C(=O)N1c1nccs1,?,10µM*,?,8.9µM*,-43%,45µM*,.,Pol kappa inh-2=24*;Pol eta inh-2=?;WRN helicase inh-2=22µM*;TO DNA binding=17µM*;BLM helicase inh=7.6µM*
Cc1ccc(C(=O)N/C(=C/c2ccc(-c3ccc([N+](=O)[O-])cc3)o2)C(=O)NCCCN(C)C)cc1,?,-24%,5%,.,-5%,8%[11.6 µM],43*,
C=CCOc1ccc(Br)cc1/C=C1/SC(=Nc2ccc(C(=O)O)cc2)NC1=O,25µM*,20µM*,?,?,-18%,-11%[11.6 µM],?,Pol eta inh-2=85*
CC1C=CC(C)C(C(=O)O)C1C(=O)O (centres undefined),-6%,2.5µM*,?,5.6µM*,40µM*,?,.,Pol eta inh-2=5.4*;WRN helicase inh-2=14µM*;TO DNA binding=38%;BLM helicase inh=4.8µM*
COc1ccccc1CNC(=O)COC(=O)c1cc(C)nc2ccccc12,1%,-11%,17%,.,-7%,-25%,.,
